Data: PubChem BioAssay (Tox21)
Results filed as inconclusive are left out. A call without a number means that no potency is given here. Unmarked numbers belong to inactive results. Calls of active or inactive are those of the source. The call rests on the fitted dose curve; in most records, active means well fitted cell-killing curve with a large enough effect in the repeat runs; inconclusive means weak or mixed curves, or effect the other way; inactive means flat fitted curve, though single readings scatter.

Columns and labels:
[1] = cAMP Responsive Elements (CRE) small molecule antagonists, cell-based qHTS assay: qHTS cell viability counter screen (AID 2060913); further: nearly all actives have a fitted effect of over 40% in size
In short: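 CRE-bla HEK293T cells were seeded in assay medium with 10% dialyzed FBS, incubated 18 hrs at 37 C, then exposed to compounds plus 0.25 uM final NKH477 for 3 hrs. Viability was read by CellTiter-Glo luminescence after 30 min, in the same wells.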

[2] = cAMP Responsive Elements (CRE) small molecule agonists, cell-based qHTS assay: qHTS cell viability counter screen (AID 2060914); further: nearly all actives have a fitted effect of over 50% in size
In short: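 In the same wells as the reporter read, viability of CRE-bla HEK 293T cells was quantified by CellTiter-Glo luminescence after a 3 h compound exposure.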

SMILES	Potency [1]	Potency [2]	viability change, negative = cytotoxic [1]	activity change, negative = cytotoxicity [2]
Cc1ccc(C(=O)c2cc(O)c(O)c([N+](=O)[O-])c2)cc1	inactive	inactive	–	–
C=COCC1CCC(CO)CC1 (stereo not given)	inactive	inactive	–	–
CC(=O)Nc1ccccc1O	inactive	inactive	–	–
CCN(CC)CCCC(C)Nc1c2ccc(Cl)cc2nc2ccc(OC)cc12 (stereo not given)	inactive	inactive	–	–
COC(=O)NCCC[Si](OC)(OC)OC	inactive	inactive	–	–
Cc1ccc(NC(N)=O)cc1	inactive	inactive	–	–
CC(=O)OC(C)=O	inactive	inactive	–	–
CC(=O)OCC(=O)[C@@]1(O)[C@H](OC(C)=O)C[C@H]2[C@@H]3CCC4=CC(=O)C=C[C@]4(C)[C@@]3(F)[C@@H](O)C[C@@]21C	inactive	inactive	–	–
O=C(O)c1cc(C(=O)O)cc([N+](=O)[O-])c1	inactive	inactive	–	–
COc1ccc(NC(=O)CC(C)=O)cc1	inactive	inactive	–	–
BrCCCCCBr	inactive	inactive	–	–
O=C(Oc1ccccc1)c1ccc2ccccc2c1O	inactive	inactive	–	–
C=COCCOCCOC=C	inactive	inactive	–	–
CC/C=C\CCOC(=O)C(C)C	inactive	inactive	–	–
CCOC(=O)c1ccccc1	inactive	inactive	–	–
O=c1cccccc1O	inactive	inactive	–	–
Brc1ccc(-c2ccccc2)cc1	inactive	inactive	–	–
CC(C)(C)c1cccc(O)c1	inactive	inactive	–	–
N[C@@H](Cc1cc(I)c(O)c(I)c1)C(=O)O	inactive	inactive	–	–
C=O	inactive	inactive	–	–
C=C(C)C1CC=C(C)CC1 (stereo not given)	inactive	inactive	–	–
CC(C)C[C@@H]1[C@H](c2ccccc2)OC(=O)N1CCCN1CCCCCC1	inactive	inactive	–	–
CC[C@]1(O)C[C@H]2CN(CCc3c([nH]c4ccccc34)[C@@](C(=O)OC)(c3cc4c(cc3OC)N(C=O)[C@H]3[C@@](O)(C(=O)OC)[C@H](OC(C)=O)[C@]5(CC)C=CCN6CC[C@]43[C@@H]65)C2)C1	inactive	inactive	–	–
CC(C)(C)NCC(O)COc1cccc2c1CCC(=O)N2 (stereo not given)	inactive	inactive	–	–

SMILES	Potency [1]	Potency [2]	viability change, negative = cytotoxic [1]	activity change, negative = cytotoxicity [2]
CCOC(=O)CC(CC(=O)OCC)(OC(C)=O)C(=O)OCC	inactive	inactive	–	–
CCCSS/C(CCO)=C(\C)N(C=O)Cc1cnc(C)nc1N	inactive	inactive	–	–
NS(=O)(=O)c1ccc(C(=O)O)cc1	inactive	inactive	–	–
COC(=O)c1ccccc1O	inactive	inactive	–	–
CN(C)c1ccc(/C=C/c2ccc([N+](=O)[O-])cc2)cc1	–	–	10.9% [at 8.39 µM]	5.22% [at 8.39 µM]
O=C1OC2(c3ccc(O)cc3Oc3cc(O)ccc32)c2ccc(N=C=S)cc21	inactive	inactive	–	–
CC1=NN(c2ccc(S(=O)(=O)O)cc2)C(=O)C1N=Nc1ccccc1 (stereo not given)	inactive	inactive	–	–
CCCCCC(=O)O	inactive	inactive	–	–
CCCCS	inactive	inactive	–	–
Cc1ccc2ccc(Cl)cc2n1	inactive	inactive	–	–
CC(=O)OC[C@H]1O[C@@H](n2ncc(=O)[nH]c2=O)[C@H](OC(C)=O)[C@@H]1OC(C)=O	inactive	inactive	–	–
Cc1ccccc1S(=O)(=O)O	inactive	inactive	–	–
Cc1cc(O)c(C(C)C)cc1Cl	inactive	inactive	–	–
O=C(O)c1cc(=O)c2c(OCC(O)COc3cccc4oc(C(=O)O)cc(=O)c34)cccc2o1	inactive	inactive	–	–
O=C1c2c(O)ccc(O)c2C(=O)c2c(NCCNCCO)ccc(NCCNCCO)c21	inactive	inactive	–	–
CC(N)CCCC(C)(C)O (stereo not given)	inactive	inactive	–	–
CC(C)CO	inactive	inactive	–	–
O=[N+]([O-])c1ccc(O)c2ncccc12	inactive	inactive	–	–
C=CC(=O)OCCOCCOCC	inactive	inactive	–	–
C[N+](C)(C)CCO	inactive	inactive	–	–
CC(C)OP(=O)(CP(=O)(OC(C)C)OC(C)C)OC(C)C	inactive	inactive	–	–
O=[N+]([O-])c1cc(Cl)c(Cl)c(Cl)c1Cl	inactive	inactive	–	–
CCN1CCOCC1	inactive	inactive	–	–
O=C(O)c1cccc(Cl)n1	inactive	inactive	–	–

SMILES	Potency [1]	Potency [2]	viability change, negative = cytotoxic [1]	activity change, negative = cytotoxicity [2]
Oc1ccccc1Cc1ccccc1O	inactive	inactive	–	–
C1CN(CCOCCN2CCOCC2)CCO1	inactive	inactive	–	–
CCO[C@@H]1O[C@H](C(COCc2ccccc2)OCc2ccccc2)[C@H](OCc2ccccc2)[C@H]1O (stereo not given in full)	inactive	inactive	–	–
C=C(C)C(=O)OCCNC(C)(C)C	inactive	inactive	–	–
OCCN1C[C@H](O)[C@@H](O)[C@H](O)[C@H]1CO	inactive	inactive	–	–
O=C1CCCCO1	inactive	inactive	–	–
COc1cc(C(=O)N2CCCCCCC2)cc(OC)c1OC	inactive	inactive	–	–
CC(C)=CCC/C(C)=C/CC/C(C)=C/CCC(=O)OC/C=C(\C)CCC=C(C)C	inactive	inactive	–	–
CCCCC1=NC2(CCCC2)C(=O)N1Cc1ccc(-c2ccccc2-c2nn[nH]n2)cc1	inactive	inactive	–	–
CCN(CC)CCNC(=O)COc1ccc(OC)cc1	inactive	inactive	–	–
COCC(C)O (stereo not given)	inactive	inactive	–	–
O=C(OC(=O)c1ccccc1)c1ccccc1	inactive	inactive	–	–
C=CC(C)(O)CCCC(C)CCCC(C)CCCC(C)C (stereo not given)	inactive	inactive	–	–
CC(C)(C)c1ccc(S)cc1	inactive	inactive	–	–
C=CCOCC(O)CS(=O)(=O)O (stereo not given)	inactive	inactive	–	–
C[C@@H](N)C(=O)O	inactive	inactive	–	–
Cc1cc(C)n(CO)n1	inactive	inactive	–	–
CN(C)CCCOC1(Cc2ccccc2)CCCCCC1	inactive	inactive	–	–
Nc1nc(Cl)cc(Cl)n1	inactive	inactive	–	–
C[C@H]1[C@@H](c2ccccc2)NC(=O)N1C	inactive	inactive	–	–
O=C(OCCOCCOC(=O)c1ccccc1)c1ccccc1	inactive	inactive	–	–
CC(C)Nc1ccc(NC(C)C)c2c1C(=O)c1ccccc1C2=O	inactive	inactive	–	–
CCC(C)C1CCCCC1=O (stereo not given)	inactive	inactive	–	–
CC(=O)C1C(=O)C=C(C)OC1=O (stereo not given)	inactive	inactive	–	–

SMILES	Potency [1]	Potency [2]	viability change, negative = cytotoxic [1]	activity change, negative = cytotoxicity [2]
Clc1ccnc(Cl)n1	inactive	inactive	–	–
Brc1cc2ccccc2c2ccccc12	inactive	inactive	–	–
O=C=NCc1cccc(CN=C=O)c1	–	–	5.35% [at 18.9 µM]	-0.289% [at 18.9 µM]
NC(=O)C(=O)N/N=C/c1ccc([N+](=O)[O-])o1	inactive	inactive	–	–
CCCCC(CC)COC(=O)CCCCCCCC(=O)OCC(CC)CCCC (stereo not given)	inactive	inactive	–	–
CC1C(C)(C)C2=C(C(=O)CCC2)C1(C)C (stereo not given)	inactive	inactive	–	–
C[C@@H]1C[C@H]2[C@@H]3C[C@H](F)C4=CC(=O)C=C[C@]4(C)[C@@]3(F)[C@@H](O)C[C@]2(C)[C@@]1(O)C(=O)CO	inactive	inactive	–	–
CN1C(=O)CC(C)(c2ccccc2)C1=O (stereo not given)	inactive	inactive	–	–
COC(=O)C(C)(C)C	inactive	inactive	–	–
Oc1ccccc1F	inactive	inactive	–	–
C=CC(C)(C)O	inactive	inactive	–	–
ClC1=C(Cl)C(Cl)(Cl)C(Cl)=C1Cl	inactive	inactive	–	–
CCCCN1C[C@H](O)[C@@H](O)[C@H](O)[C@H]1CO	inactive	inactive	–	–
[Cl][Nd]([Cl])[Cl]	inactive	inactive	–	–
CC(=O)[O][Al][O]C(C)=O	inactive	inactive	–	–
C=C(C)C(=O)OCCN(C)C	inactive	inactive	–	–
CN1C(=O)c2ccccc2C1=O	inactive	inactive	–	–
O=C(NOCC1CC1)c1ccc(F)c(F)c1Nc1ccc(I)cc1Cl	inactive	inactive	–	–
CC(C)C(=O)Nc1ccc([N+](=O)[O-])c(C(F)(F)F)c1	inactive	inactive	–	–
COC(C)CCO (stereo not given)	inactive	inactive	–	–
O=C(c1ccccc1)c1ccc(O)cc1	inactive	inactive	–	–
CCC1Nc2cc(Cl)c(S(N)(=O)=O)cc2S(=O)(=O)N1 (stereo not given)	inactive	inactive	–	–
NS(=O)(=O)c1ccccc1Cl	inactive	inactive	–	–
Nc1nc(-c2ccccc2)c(Br)c(=O)[nH]1	inactive	inactive	–	–

SMILES	Potency [1]	Potency [2]	viability change, negative = cytotoxic [1]	activity change, negative = cytotoxicity [2]
Cc1nc2c([nH]1)c(=O)n(C)c(=O)n2Cc1ccco1	inactive	inactive	–	–
COc1ccc2c(c1)CCCC2=O	inactive	inactive	–	–
CCCC(=O)O	inactive	inactive	–	–
CCN(CC)CCOc1ccc2c(c1)C(=O)c1cc(OCCN(CC)CC)ccc1-2	inactive	inactive	–	–
COc1ccc(CN(CCN(C)C)c2ccccn2)cc1	inactive	inactive	–	–
O=C1CCCCCCCCCCCN1	inactive	inactive	–	–
COc1ccc(CCN(C)CCCC(C#N)(c2cc(OC)c(OC)c(OC)c2)C(C)C)cc1OC (stereo not given)	inactive	inactive	–	–
CCCC(=O)O[C@]1(C(=O)CO)CC[C@H]2[C@@H]3CCC4=CC(=O)CC[C@]4(C)[C@H]3[C@@H](O)C[C@@]21C	inactive	inactive	–	–
CCCCCCCCCCCCSC#N	inactive	inactive	–	–
CCCCCCC(C)(C)C(=O)O	inactive	inactive	–	–
CCCN1C=CN(C)C1	inactive	inactive	–	–
CCCCCCCCc1ccc(S(=O)(=O)O)cc1	inactive	inactive	–	–
CCCCO	inactive	inactive	–	–
O=C(OCC(O)CO)c1ccccc1Nc1ccnc2cc(Cl)ccc12 (stereo not given)	inactive	inactive	–	–
C=C(C)C(=O)O	inactive	inactive	–	–
COCc1nnc(-c2ccc[n+]([O-])c2)n1-c1c(Cl)c(Cl)cc2[nH]c(=O)c(=O)[nH]c12	inactive	inactive	–	–
CN1CCCC1=O	inactive	inactive	–	–
C=C(C)[C@@H]1CC=C(C)CC1	inactive	inactive	–	–
CC[N+](C)(CC)CCOC(=O)C1c2ccccc2Oc2ccccc21	inactive	inactive	–	–
CC(C(=O)O)c1ccc2c(c1)Cc1cccnc1O2 (stereo not given)	inactive	inactive	–	–
O=S(=O)(O)c1ccc(N=Nc2c(O)ccc3cc(S(=O)(=O)O)ccc23)cc1	inactive	inactive	–	–
CC(=O)OC(C)(C)C1CC=C(C)CC1 (stereo not given)	inactive	inactive	–	–
OCCCS	inactive	inactive	–	–
COc1cccc(N)c1	inactive	inactive	–	–
